# Bioassay records: PubChem, The Scripps Research Institute Molecular Screening Center
# GSTO1 counter = blocks human GSTO1 in RBBP9 counter-screen; 1.1% of 300,000 active; recombinant GSTO1, activity-based probe fluorescence polarization; inhibition, % at 5.96 µM; P78417;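 active means inhibition above the campaign mean inhibition plus 3 SD, cut at about 35% in these data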;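 further: 0% = GSTO1-1 with DMSO and 100% = wells lacking GSTO1-1 enzyme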
# LYPLA1 counter = counter-screen for PME1 inhibitors: inhibitors of human LYPLA1; recombinant LYPLA1, FP-Rh probe fluorescence polarization; 0.16% of 320,000 active; O75608; AID 2174; inhibition, % at 5.9 µM;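 active means inhibition above the mean of all tested compounds plus 3 SD, set per campaign, cut at about 14% in these data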;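 further: inhibitors block serine hydrolase probe labeling of LYPLA1 so polarization falls; 0% = enzyme with DMSO and 100% = wells lacking LYPLA1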
# Target sequence (O75608 whole entry, looked up): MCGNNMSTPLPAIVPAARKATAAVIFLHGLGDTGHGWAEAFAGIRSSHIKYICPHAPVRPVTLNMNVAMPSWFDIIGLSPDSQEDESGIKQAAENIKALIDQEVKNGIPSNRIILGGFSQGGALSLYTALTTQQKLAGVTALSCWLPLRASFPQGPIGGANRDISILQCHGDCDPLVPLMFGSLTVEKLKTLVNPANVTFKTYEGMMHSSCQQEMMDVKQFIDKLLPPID
# PME-1 primary = blocks human protein phosphatase methylesterase 1 | Q9Y570 | recombinant PME-1, FP-Rh probe fluorescence polarization | inhibition, % at 5.9 µM | 0.53% of 320,000 active | AID 2130;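 active means inhibition above the campaign mean of all compounds plus 3 SD, cut at about 26% in these data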;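 further: competitive labeling of PME-1 active site by serine hydrolase directed probe; 0% = PME-1 with DMSO and 100% = wells lacking PME-1 enzyme; inhibitors block probe labeling so polarization falls and inhibition rises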
# Target sequence (Q9Y570 whole entry, looked up): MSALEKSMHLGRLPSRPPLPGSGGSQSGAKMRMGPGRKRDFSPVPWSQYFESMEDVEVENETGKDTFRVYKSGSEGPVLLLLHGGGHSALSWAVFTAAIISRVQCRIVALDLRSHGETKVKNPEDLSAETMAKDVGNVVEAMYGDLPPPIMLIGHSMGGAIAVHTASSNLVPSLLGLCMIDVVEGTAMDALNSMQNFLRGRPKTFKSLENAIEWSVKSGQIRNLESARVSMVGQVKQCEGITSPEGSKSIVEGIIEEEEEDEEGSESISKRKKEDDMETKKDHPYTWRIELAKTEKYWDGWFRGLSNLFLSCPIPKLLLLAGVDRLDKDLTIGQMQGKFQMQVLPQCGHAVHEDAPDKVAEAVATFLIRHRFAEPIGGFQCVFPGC
# PAD4 FP inh = PAD4 (human) enzyme inhibition; inhibition, % at 6.36 µM; 0.41% of 330,000 active; recombinant PAD4, RCA probe fluorescence polarization;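 active means percent inhibition above a cutoff equal to the mean of all tested compounds plus 3 SD, cut at about 15% in these data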;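 further: 0% = PAD4 with RCA probe and DMSO and 100% = probe without PAD4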
# LYPLA2 inh = blocks human lysophospholipase 2, a PME1 counter-screen | O95372 | recombinant LYPLA2, FP-Rh probe fluorescence polarization | inhibition, % at 5.9 µM | 0.38% of 320,000 active | AID 2177;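 active means inhibition above the screen-wide mean plus 3 SD, limit set per campaign, cut at about 26% in these data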;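 further: 0% = LYPLA2 with DMSO and 100% = wells lacking LYPLA2 enzyme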
# Fam108B counter = Fam108B inhibition, counter-screen for RBBP9 inhibitors; recombinant Fam108B, FP-Rh probe fluorescence polarization; 0.33% of 300,000 active; inhibition, % at 9.51 µM;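 active means inhibition above the screen mean inhibition plus 3 SD, computed separately per campaign, cut at about 18% in these data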;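 further: inhibitors lower polarization as less probe binds the enzyme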
# GSTO1 inh conf = GSTO1 (human) inhibition, confirmation; shares compounds with GSTO1 counter; recombinant GSTO1, probe fluorescence polarization; inhibition, % at 5.96 µM; 54% of 2,400 active; AID 2176;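 active means inhibition above the primary screen's cutoff, its mean inhibition plus 3 SD, cut at about 35% in these data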;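 further: loss of polarization as inhibitors block binding of rhodamine sulfonate ester activity probe; 0% = GSTO1 with DMSO and 100% = wells lacking GSTO1 enzyme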
# GSTO1 recomb ABPP = blocks recombinant human glutathione S-transferase omega 1; shares compounds with GSTO1 counter; recombinant GSTO1, gel ABPP SE-Rh probe fluorescence; inhibition, % at 1 µM; 30% of 130 active;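 active means inhibition of the enzyme GSTO1 above about 75%, limit read from the data; inactive means inhibition below that limit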
# An asterisk follows results filed as active; / = no result given. Most compounds without a hit are left out; they make up all but 1.8% or so of the library.
SMILES,GSTO1 counter,LYPLA1 counter,PME-1 primary,PAD4 FP inh,LYPLA2 inh,Fam108B counter,GSTO1 inh conf,others
COc1cc(/C=C2/S/C(=N/S(=O)(=O)c3ccccc3)NC2=O)c([N+](=O)[O-])cc1OC,41.1*,-0.7,-0.9,-14.6,-2.3,0.8,31.8,
COc1ccc(N2CCN(C(=O)COc3ccc4c(C)cc(=O)oc4c3C)CC2)cc1,3.4,-0.4,0.3,0.1,0.7,-0.9,/,
O=C1NC(Cc2ccc(O)cc2)c2nc3ccccc3c(=O)n2-c2cc(Cl)ccc21 (configuration not stated),/,/,/,2.4,/,/,/,
COc1ccc(/C=C2\SC(=O)N(CCNC(=O)C3=COCCO3)C2=O)cc1,41.7*,-2.4,1.2,-1.0,-5.0,2.5,8.8,
CCC1CCCCN1C(=O)C(=O)c1cn(CC(=O)N(CC)CC)c2ccccc12 (configuration not stated),39.7*,5.7,4.5,2.6,5.5,2.2,4.9,
O=C(O)c1ccc(NC2=C(Cl)C(=O)c3ccccc3C2=O)cc1,79.1*,1.7,-0.6,-10.1,0.7,13.5,48.8*,
C#CCOCCOCCOCCNc1nc(N2CCN(C(=O)Cn3cc(CCCCN)nn3)CC2)nc(N2CCN(C(=O)[C@H](CCCCN)n3cc(CCCC)nn3)CC2)n1,59.6*,2.2,2.1,-2.1,4.9,4.2,1.8,
O=C(CNC(=O)c1ccco1)N=Nc1c(O)[nH]c2ccc([N+](=O)[O-])cc12,49.6*,-2.5,-0.9,-7.0,3.7,3.1,62.4*,
COc1cc(/C=C2\C(=O)N(c3ccc(S(N)(=O)=O)cc3)N=C2C)ccc1OC(=O)c1ccco1,52.5*,3.7,5.9,-9.3,1.1,-0.2,10.4,
CCCc1ccc(S(=O)(=O)N(C)S(=O)(=O)c2ccc(F)cc2)cc1,4.1,0.1,2.7,1.5,4.4,0.3,/,
CCCOc1ccccc1/C=C(\C#N)C(=O)Nc1cccc(C)n1,6.8,0.5,-2.0,-1.4,0.2,12.2,/,
C[C@@H]1COC(=O)[C@@H](Cc2ccc(F)cc2)C/C=C\C[C@@H](CC(=O)N[C@H](CO)Cc2ccccc2)C(=O)N1,/,/,/,-1.1,/,/,/,
COc1cc(/C=C2/SC(=O)NC2=O)ccc1Oc1ccc([N+](=O)[O-])cc1[N+](=O)[O-],9.8,-3.5,15.0,3.9,22.2,1.9,/,
Cc1ccc(S(=O)(=O)Oc2ccc(C3C4=C(CCCC4=O)N(CCC(=O)O)C4=C3C(=O)CCC4)cc2Cl)cc1,61.8*,-4.2,3.0,-2.4,-1.3,0.7,60.8*,
Cc1ccc2nc(/C(C#N)=C/c3ccccc3C(=O)O)[nH]c2c1,-2.8,-4.1,1.4,-7.8,-6.5,-1.9,/,
CCOc1cc(CNc2ccc(O)cc2)cc(Br)c1OCc1ccccc1F,80.4*,7.2,20.7,7.8,13.2,6.7,1.1,
CCN(CC)CCCNC(=O)c1csc(Nc2cccc3ccccc23)n1,1.8,2.1,-2.3,-0.3,3.3,1.3,/,
O=C(C#Cc1ccccc1)c1ccco1,6.5,3.1,-1.7,4.7,7.4,-1.6,/,
COc1ccc(NC(=O)c2onc(C)c2Cl)cc1OC,39.3*,-1.1,3.7,1.7,2.5,2.7,7.5,
O=C(O)c1cc2c(cn1)[nH]c1ccccc12,55.9*,-4.2,4.4,-2.8,0.6,1.0,17.1,
CC(C)=CCN1CCN(Cc2nc(-c3ccccc3)cs2)CC1CCO (configuration not stated),5.5,-2.9,-7.3,-2.3,-0.6,1.0,/,
O=C(Cc1ccccc1)N/N=C/c1cc(Br)cc(Br)c1O,-6.4,-0.4,4.0,-1.9,2.4,4.9,/,
COC(=O)CCCC1=CC2=C(c3ccccc3)C(=O)C(C)(OC(=O)C3CCCC3)C(=O)C2=CN1Cc1ccc(OC)cc1 (configuration not stated),40.7*,-2.1,-0.4,-2.7,4.7,4.3,10.2,
O=C(O)c1cccc(Cn2c(Cl)c(/C=N/NC(=O)c3ccccc3Cl)sc2=O)c1,1.4,-0.9,-0.2,1.0,2.7,2.0,/,
CCOC(=O)C1(Cc2ccccc2)CCCN(C(=O)c2cnn(CC)c2)C1 (configuration not stated),-1.5,3.2,-0.7,-4.2,12.5,5.6,/,
SMILES,GSTO1 counter,LYPLA1 counter,PME-1 primary,PAD4 FP inh,LYPLA2 inh,Fam108B counter,GSTO1 inh conf,others
N#CC1=C(N)OC2=C(CN(Cc3ccccc3)C/C2=C\c2cccnc2)C1c1cccnc1 (configuration not stated),-5.7,6.4,3.6,1.9,5.1,7.2,/,
Cc1cc(C)cc(N=Cc2[nH]c3ccc(Br)c(Cl)c3c2O)c1,7.2,-8.5,0.1,-0.1,-18.0,-2.2,/,
O=C(Nc1ccc(S(=O)(=O)NC2=NCCCCC2)cc1)c1ccc(Cl)c([N+](=O)[O-])c1,/,/,/,-5.8,/,/,/,
O=C(Cc1ccccc1)NCC(=O)OCC(=O)c1ccc(Cl)c([N+](=O)[O-])c1,8.6,-2.8,-4.8,-2.9,-2.8,-3.5,/,
Cc1ccc2c(c1)-n1c(nc3ccccc3c1=O)C(Cc1ccc(O)cc1)NC2=O (configuration not stated),/,/,/,-2.3,/,/,/,
COCCN1C=C2C(=O)C(C)(OC(=O)CCC(=O)OC)C(=O)C(Br)=C2C=C1c1ccc(OC)cc1 (configuration not stated),54.8*,-0.5,4.2,-6.3,2.6,3.4,60.9*,
CCCOC(=O)CSC1=C(C#N)C(c2ccccc2OCC)C(C#N)C(=O)N1 (configuration not stated),71.3*,-1.6,2.1,1.5,4.3,8.8,0.4,
O=[N+]([O-])c1ccccc1S(=O)(=O)N(CC1CO1)c1ccccc1 (configuration not stated),98.4*,0.2,-1.2,-0.9,-9.2,0.5,99.7*,GSTO1 recomb ABPP=56.0
CC(=O)Nc1cccc(Oc2ncccc2[N+](=O)[O-])c1,4.7,0.3,-7.9,-5.7,3.3,0.0,/,
CS(=O)(=O)c1ccc2c(c1)sc1nc(=O)c(/C=C3/C=CC(=O)C(O)=C3)c(N)n12,43.6*,-13.6,-13.6,-5.1,-16.8,-0.9,32.5,
COc1cc(/C=C2/NC(=O)N(Cc3ccccc3F)C2=O)ccc1O,1.8,1.9,0.8,-0.7,2.7,1.9,/,
CCN(CC)c1ccc(N=Cc2cc(Br)ccc2O)cc1,74.3*,-2.0,-0.3,13.5,-2.0,-0.4,6.0,
O=C1N=C(N2CCOCC2)S/C1=C/c1cc2c(cc1[N+](=O)[O-])OCO2,64.1*,0.4,-1.2,-12.0,-10.4,-0.3,47.8*,
CCN(C(=O)CCc1nnc2ccc(NCc3ccco3)nn12)c1ccccc1,-4.1,-4.5,-8.4,5.2,-5.2,-2.5,/,
O=C(NCCN1CCOCC1)NC1(C(F)(F)F)Oc2ccccc2O1,57.3*,-3.1,-3.6,-1.5,-1.1,-0.9,4.7,
CC(=O)C1=C(c2ccc(Br)cc2)C(=O)c2ccccc2C1=O,38.6*,-2.9,4.4,-6.2,-4.1,8.8,3.0,
